Laboratory results: PubChem BioAssay AID2685 (National Center for Advancing Translational Sciences (NCATS), 2010)
Hit rate of the full screen: of about 320,000 compounds, about 2,100 (0.66%) were called active. Roughly 53% stayed inconclusive and do not appear here. The call rests on the fitted dose curve; in most records, active means well fitted inhibition curve with a large enough effect in the signal ratio, with a control signal flat (not every such curve was filed as active); inconclusive means small, poorly fitted or top-dose-only effect, or effect the other way, or a change in a side signal; inactive means flat fitted curve, though single readings scatter; the % refers to the signal ratio. Shown is part of a subset that was picked to be rich in actives.
Potency means the concentration at half of the fitted maximal effect.

Experiment: qHTS Assay for Lipid Storage Modulators in Drosophila S3 Cells;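 on cell number change: cells counted by Cell Tracker Red CMTPX staining in the red channel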; on lipid storage change, negative = inhibition: on the % scale 0 is the no-effect control and ±100 the full control effect
Conditions: BODIPY lipid droplet fluorescence, 18-24 h, cells fed with added oleic acid; cell number change: measured here: cell count max response; series mostly up to 46.1 µM; lipid storage change, negative = inhibition: at the top concentration
Summary of the method: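 Drosophila S3 cells got compounds at several concentrations plus oleic acid (400 uM solution). Laser-scanning cytometry with 488 nm excitation read lipid droplets at 500-530 nm and cells at 575-640 nm. Percent activity was relative to 20 uM Triacsin C.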
For COc1ccc(C(=O)NCCCCCC(=O)O)cc1OC, the Potency was 9.2 µM (active) and the cell number change was -16%. With CC(=O)Nc1cccc(Oc2ncnc3scc(-c4ccccc4)c23)c1 the “lipid storage change, negative = inhibition” value was 9.37% (inactive) and the cell number change was 1.71%. In the case of COc1ccc(OC)c(Nc2nc3nonc3nc2N2CCCC(C)C2)c1 (stereo unspecified), the “lipid storage change, negative = inhibition” value is reported as 10.9% (inactive) and the cell number change is reported as 7.7%. In the case of COc1ccc(CSc2nnc(C)s2)cc1F, the “lipid storage change, negative = inhibition” value is reported as 3.56% (inactive) and the cell number change is reported as 9.99%. In the case of COc1ccc(N=C2CCS(=O)(=O)c3sccc32)cc1, the “outcome” value is reported as “inactive”. For Cc1cc(C)cc(-c2nnc(SCC(=O)NC3CC3)o2)c1, the “lipid storage change, negative = inhibition” value was 18.4% (inactive) and the cell number change was 9.78%. For O=S(=O)(N/N=C/c1cccnc1)c1ccc(Cl)c(Cl)c1, the “lipid storage change, negative = inhibition” value was -1.88% (inactive) and the cell number change was 4.73%. In the case of C/C(=N\NC(=O)CCC(=O)Nc1ccc(C)c(C)c1)C1CC1, the Potency is reported as 6.51 µM (active) and the cell number change is reported as 18.1%. For O=S(=O)(NCCc1ccccn1)c1ccc(-c2ccccn2)s1, the “lipid storage change, negative = inhibition” value was 5.79% (inactive) and the cell number change was -6.49%. In the case of O=C(Nc1ccc(COc2ccccc2)cc1)c1cccc([N+](=O)[O-])c1, the “lipid storage change, negative = inhibition” value is reported as -6.34% (inactive) and the cell number change is reported as -16.9%. In the case of O=C(O)c1cc([N+](=O)[O-])ccc1N1CCC(Cc2ccccc2)CC1, the “outcome” value is reported as “inactive” and the cell number change is reported as 4.05%. For Cc1ccc(C(=O)Nc2cccc(C(F)(F)F)c2)cc1NC(=O)c1nccnc1N, the “lipid storage change, negative = inhibition” value was -14.7% (inactive) and the cell number change was -18.4%. In the case of O=[N+]([O-])c1cccc(S(=O)(=O)N/N=C/c2ccc(O)cc2)c1, the “outcome” value is reported as “inactive”. With O=C(c1ccc(S(=O)(=O)NCc2ccco2)cc1)N1CCN(Cc2ccccc2F)CC1 the “outcome” value was “inactive” and the cell number change was -10.8%. For O=C1c2ccccc2NC(c2cccc([N+](=O)[O-])c2)N1CCc1ccccc1 (stereo unspecified), the Potency was 5.8 µM (active) and the cell number change was 8.73%. For CC(C)CCNC(=O)c1cccc(Cl)c1, the “lipid storage change, negative = inhibition” value was 18.3% (inactive) and the cell number change was 19.2%. For Cc1ccc(C(=O)C[n+]2cccc(C(N)=O)c2)cc1, the “lipid storage change, negative = inhibition” value was -6.48% (inactive) and the cell number change was 8.69%. In the case of COc1ccc(/C=C/c2nc(-c3ccccc3)cc(=O)[nH]2)cc1, the “lipid storage change, negative = inhibition” value is reported as -10.7% (inactive) and the cell number change is reported as -10.9%. In the case of CCCCCNC(=O)c1ccc2c(=O)n(CC3CCCO3)c(=S)[nH]c2c1 (stereo unspecified), the “outcome” value is reported as “inactive” and the cell number change is reported as 12.5%. For COCCN(C(=O)CNC(=O)c1cccs1)C(C(=O)NC1CCCCC1)c1ccco1 (stereo unspecified), the “lipid storage change, negative = inhibition” value was 6.95% (inactive) and the cell number change was -12.2%. In the case of Cc1cc(NC2CCCC2)n2nc(C)c(-c3ccccc3)c2n1, the “lipid storage change, negative = inhibition” value is reported as -0.485% (inactive) and the cell number change is reported as -2.08%. For CCc1cccc2cc3c(N)c(C(=O)Nc4ccc(S(=O)(=O)N5CCCC5)cc4)sc3nc12, the Potency was 5.8 µM (active) and the cell number change was 0.905%. In the case of COc1ccc(-c2cc3nc(C)c(CCC(=O)N4CCN(c5ccccn5)CC4)c(C)n3n2)c(OC)c1, the “lipid storage change, negative = inhibition” value is reported as -2.84% (inactive) and the cell number change is reported as -15.1%. For COC(=O)C1CCN(S(C)(=O)=O)CC1, the “outcome” value was “inactive” and the cell number change was 4.24%. In the case of COc1cccc(C2/C(=C(\O)c3ccc4c(c3)OCCO4)C(=O)C(=O)N2CCN(C)C)c1 (stereo unspecified), the “lipid storage change, negative = inhibition” value is reported as 10.2% (inactive) and the cell number change is reported as -19.5%. With Cc1cc(=O)oc2cc(Oc3ncccc3[N+](=O)[O-])ccc12 the “lipid storage change, negative = inhibition” value was -0.796% (inactive) and the cell number change was 13.9%. With COc1cccc(CNC(=O)CCn2c(=O)c3cccn3c3cccnc32)c1 the “lipid storage change, negative = inhibition” value was -26% (inactive) and the cell number change was 1.83%. With Cc1nnc(NC(=O)Cn2nc(C)c3ccccc3c2=O)s1 the “lipid storage change, negative = inhibition” value was 3.77% (inactive) and the cell number change was 9.11%. For COc1ccc(N2C(=O)/C(=C/c3ccc([N+](=O)[O-])cc3)N=C2C)c(OC)c1, the “lipid storage change, negative = inhibition” value was 12.2% (inactive) and the cell number change was -0.57%. In the case of CC(=O)c1ccc(OC(C)C)c(CC(C(N)=O)C(N)=O)c1, the Potency is reported as 25.9 µM (active). For O=C(NCCS(=O)(=O)c1ccc(Br)cc1)c1ccccc1, the “lipid storage change, negative = inhibition” value was -10.3% (inactive) and the cell number change was 14%. In the case of O=c1[nH]c2ccccc2nc1/C=C/c1ccc(F)cc1, the Potency is reported as 9.2 µM (active) and the cell number change is reported as 28.9%. For CCC(C(=O)N(C(C)C)C(C)C)c1ccccc1 (stereo unspecified), the “lipid storage change, negative = inhibition” value was 16.1% (inactive) and the cell number change was 4.75%. With CC(C)n1c(SCC(=O)N2CCCCC2)nc2c1c(=O)n(C)c(=O)n2C the Potency was 0.116 µM (active) and the cell number change was -23%. For Cc1cc[n+](C2=C([O-])c3ccccc3C(=O)/C2=N\S(=O)(=O)c2cccs2)cc1C, the Potency was 8.2 µM (active) and the cell number change was -25.5%. With CC(/C=N/NC(=O)c1nnn(-c2nonc2N)c1CN(C)C)=C\c1ccco1 the “lipid storage change, negative = inhibition” value was 4.3% (inactive) and the cell number change was -0.367%. For Cc1cc(NC(=O)CCC(=O)N(CC(=O)NCC2CCCO2)c2ccc(Cl)c(Cl)c2)no1 (stereo unspecified), the “outcome” value was “inactive” and the cell number change was 10.4%. In the case of CCOC(=O)c1n[nH]c(=O)c2ccccc12, the “lipid storage change, negative = inhibition” value is reported as 6.78% (inactive) and the cell number change is reported as -14.5%. In the case of Cc1ccc2nc(-c3cccc(S(=O)(=O)N4CC(C)OC(C)C4)c3)cn2c1 (stereo unspecified), the Potency is reported as 16.4 µM (active) and the cell number change is reported as -15.5%. With COc1ccc(-n2ncc3c(NCc4cccnc4)ncnc32)cc1 the “lipid storage change, negative = inhibition” value was -11.6% (inactive) and the cell number change was -6.4%. With Cc1ccc(NC(=O)CCC(=O)OCCCC(F)(F)C(F)(F)F)cc1 the “lipid storage change, negative = inhibition” value was -0.336% (inactive) and the cell number change was -12.9%. With CC(=O)Nc1ccc(S(=O)(=O)N2CCN=C2SCc2cccnc2)cc1 the “lipid storage change, negative = inhibition” value was -0.0501% (inactive) and the cell number change was -0.745%. With O=C(CSc1nc2c(c(=O)n1-c1ccc(F)cc1)SCC2)N1CCCC1 the “lipid storage change, negative = inhibition” value was -0.194% (inactive) and the cell number change was -5.69%. With Cc1nc(C(C)NC(=O)CCc2nnc(-c3ccsc3)o2)cs1 (stereo unspecified) the “lipid storage change, negative = inhibition” value was 11.3% (inactive) and the cell number change was -5.47%. In the case of O=C(O)c1ccc(Sc2nnc(-c3cccc(Br)c3)o2)c([N+](=O)[O-])c1, the Potency is reported as 25.9 µM (active) and the cell number change is reported as -23.6%. In the case of CC1Cc2ccccc2N1C(=O)COC(=O)C1=COCCO1 (stereo unspecified), the “lipid storage change, negative = inhibition” value is reported as 8.97% (inactive) and the cell number change is reported as -1.1%. For C/C(=N\NC(=O)CC#N)c1ccc(Oc2ccccc2)cc1, the “lipid storage change, negative = inhibition” value was 6.93% (inactive) and the cell number change was 6.12%.
